Values without a mark were called inactive. The source made the active and inactive calls. No stated cut-off is given here; in the data, active means fold change mostly below about -2 (no sharp cut-off); inactive means mostly above about -1.8.

This assay in a line: TERT promoter activity modulators, primary screen, cell-based, luciferase reporter, human (AID 1259240). To be noted: A2780 TERT promoter luciferase reporter, 16 h; at 20 µM, fold versus average of vehicle-only wells. (A reporter such as luciferase makes a cellular process visible.)
Turning to `O=C(NCC1(c2ccccc2)CCCC1)c1ccc2c(=O)n3c(nc2c1)CCCCC3`, the fold change is -1.33.

Consider `O=C(Nc1nccs1)c1cc2ccccc2c(=O)s1`, for which the fold change was -1.86.

As to `COC(=O)CSc1nnc2c3c4c(sc3nc(C)n12)CCCC4`, the fold change was -1.45.

With `C=CCOc1cccc(C2c3c(oc4ccccc4c3=O)C(=O)N2c2nc(C)c(C(C)=O)s2)c1` (stereo not given), the fold change is 1.02.

For `O=C(Nc1ccc2snnc2c1)Nc1ccccc1Cl`, the fold change was -1.86.

Regarding `CCOC(=O)CSc1nnc(-c2c[nH]c3ccccc23)n1C`, the molecule was classed as inactive.

With `CCOC(=O)N1CCC(Nc2c(N3CC(C)CC(C)C3)c(=O)c2=O)CC1` (stereo not given), the fold change was 1.09.

Consider `O=S1(=O)NC(=NC2CCCCCC2)c2ccccc21`, for which the outcome was inactive.

Regarding `Cc1ccc2nc(N3CCOCC3)c3nncn3c2c1`, the fold change is 1.35.

Consider `CCOc1cc(C2CC(=O)Nc3cc4c(cc32)OCCO4)ccc1O` (stereo not given), for which the fold change is -1.

Consider `O=C(Cn1nc(C(F)F)cc1C1CC1)N1CCCC1`, for which the fold change was 1.2.

On to `COC(=O)c1nc2n(n1)C(c1ccc(C)cc1)C1=C(CCCC1=O)N2` (stereo not given), for which the call was inactive.

Regarding `CC(=O)N1CSCC1C(=O)N1CCN(c2ccc(N3CCOCC3)nn2)CC1` (stereo not given), the fold change is -1.03.

Turning to `Cc1cc(NC(=O)CSc2nnc(Cc3cc(=O)[nH]c(=O)[nH]3)n2-c2ccccc2)no1`, the fold change is -1.88.

As to `NC(=O)C1CCN(C(=O)N2c3ccccc3Sc3ccccc32)CC1`, the fold change is -2.9 (active).

With `CCN1CCN(C(=O)CN2C(=O)COc3ccc(S(=O)(=O)N4CCC(C)CC4)cc32)CC1`, the fold change is 1.16.

In the case of `O=C(CSc1ncnc2ccccc12)Nc1cccc(F)c1`, the fold change is 1.32.

With `O=C(C1CCCN1S(=O)(=O)c1cccc2nsnc12)N1CCN(c2ccccn2)CC1` (stereo not given), the fold change was -1.3.

Regarding `Cc1c(NC(=O)Nc2cccc(C#N)c2)c(=O)n(-c2ccccc2)n1C`, the fold change is -1.39.

Regarding `COc1cc(Nc2nc3ccccc3n3cnnc23)cc(OC)c1OC`, the fold change is 1.1.

As for `CC(=O)NC1=NN(C(C)=O)C2(S1)C(=O)N(C)c1ccccc12` (stereo not given), the fold change was -1.23.

Turning to `CNC(=O)c1ccc(-c2nn(C)c(=O)c3ccccc23)cc1`, the fold change is -1.06.

For `CCOc1ccc2c(c1)CN(Cc1ccc(Cl)cc1)CO2`, the fold change is -1.71.

For the molecule `CCCc1cc(C(=O)Nc2c(C)n(C)n(-c3ccccc3)c2=O)no1`, the fold change was -1.12.

For the molecule `Cn1c(=O)c2c(SCC(=O)Nc3ccc4c(c3)OCO4)nc(-c3ccco3)nc2n(C)c1=O`, the fold change was 1.03.

Take `CC1Cc2ccccc2N1S(=O)(=O)c1cccc2cccnc12` (stereo not given): the fold change was -2.15 (active).

On to `CN(CC(=O)NCC1CCCO1)S(=O)(=O)c1ccc2c(c1)c(=O)n(C)c(=O)n2C` (stereo not given), for which the fold change is 1.06.

Consider `COC(=O)C1Cc2cc(OC)c(OC)cc2C(Cc2ccc(OC)c(OC)c2)=N1` (stereo not given), for which the fold change was -1.78.

As to `Cc1cc(Cl)ccc1OCc1nc(-c2ccc(-n3cccc3)cc2)no1`, the fold change is -1.5.

For the molecule `CCC(CO)NS(=O)(=O)c1ccc(OC)c(-c2nnc3c4ccccc4c(C)nn23)c1` (stereo not given), the fold change was -1.69.

With `CC(=O)c1ccc(N2CCN(C(=O)CCCc3nnc4n5nc(C)nc5c5ccccc5n34)CC2)cc1`, the fold change is -1.6.

Consider `Cn1c(=O)c2cc(S(=O)(=O)NCCC(=O)NC3CCCCCC3)ccc2n(C)c1=O`, for which the fold change is 1.3.

As to `O=C(CC(=O)Nc1ccc(F)cc1F)Nc1ccc2nc3n(c(=O)c2c1)CCCCC3`, the fold change is -1.32.

On to `Cn1c(=O)oc2cc(S(=O)(=O)N3CCCC(C(=O)NCCN4CCCC4)C3)ccc21` (stereo not given), for which the fold change was 1.73.

For the molecule `N=C1/C(=C/c2ccc(SCc3ccco3)o2)C(=O)N=C2SC=C(c3ccccc3)N12`, the fold change was -1.25.

Consider `N=c1n(CCN2CCOCC2)c2ccccc2n1CC(O)c1ccco1` (stereo not given), for which the fold change was -2.53 (active).

For the molecule `CCOC(=O)C1CCCN(c2c(NC3CCN(C(=O)OCC)CC3)c(=O)c2=O)C1` (stereo not given), the fold change was 1.19.

With `Cc1ccc2oc(-c3cc(NC(=O)c4ccc5c(c4)OCCO5)ccc3O)nc2c1`, the outcome was active.

`Fc1ccc(-c2nnc3ccc(N4CCOCC4)nn23)cc1`: the fold change was 1.05.

In the case of `Cc1nc2sccn2c1-c1csc(Nc2ccc(O)cc2)n1`, the fold change was -1.8.

The values are drawn from PubChem BioAssay AID1259240 (Keith Lab, Institute of Cancer Science, University of …, 2017).
